Compound activity as filed in PubChem.
The list is not random: actives were taken first. Their share in the collection is about 11%.
IMPase Li cell = membrane-permeable IMPase blocker, potentiated with lithium | CHO-M1 cells, IP1 TR-FRET (IP-One), carbachol + lithium | Potency, µM (top dose mostly 59.4 µM), actives largely listed as inhibitors | 210,000 tested, 0.35% active | AID 1457; active means well fitted inhibition curve with a large enough effect; inconclusive means small, poorly fitted or top-dose-only effect; inactive means no such curve, though single readings can be large or run the other way;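 further: IP1 builds up when IMPase is blocked and the TR-FRET signal falls; nearly all actives have a fitted effect of over 50% in size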
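Concentration–response in CHO-M1 cells, lithium-potentiated; 30 min at 37C. IP1 detected by competitive TR-FRET after 10 min lysis at RT. Hill-fitted AC50.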
ALDH1A1 inh = ALDH1A1 (human) enzyme inhibition | Purified ALDH1A1, NADH fluorescence, propionaldehyde substrate | Potency, µM (series often up to 75.3 µM), most hits filed as inhibitors | 220,000 tested, 7.3% active
PNC inhibitor = perinucleolar compartment assembly inhibition | PC3M PTB-GFP, PNC prevalence imaging, 16 h; hits give low values | activity change (PNC), negative = inhibition, % at 10 µM | 140,000 tested, 3.1% active | AID 2417;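 active means readout at or below -70, meaning at least 70% loss of cells showing the perinucleolar compartment, a nuclear body marking cancer cells; inconclusive means readout between -30 and a set limit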
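Read-out is percentage of cells bearing a perinucleolar compartment, from automated 20x imaging of fixed, Hoechst-stained PC3M PTB-GFP cells. Cells were seeded 4 h, then exposed 16 h to compound (23 nl of library stock) in duplicate plates.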
HPGD block = inhibitors of human 15-hydroxyprostaglandin dehydrogenase (HPGD) | Potency, µM, actives largely listed as inhibitors | P15428 | purified HPGD, NADH fluorescence kinetic, PGE2 substrate | 150,000 tested, 4.3% active
Target sequence (P15428 whole entry, looked up): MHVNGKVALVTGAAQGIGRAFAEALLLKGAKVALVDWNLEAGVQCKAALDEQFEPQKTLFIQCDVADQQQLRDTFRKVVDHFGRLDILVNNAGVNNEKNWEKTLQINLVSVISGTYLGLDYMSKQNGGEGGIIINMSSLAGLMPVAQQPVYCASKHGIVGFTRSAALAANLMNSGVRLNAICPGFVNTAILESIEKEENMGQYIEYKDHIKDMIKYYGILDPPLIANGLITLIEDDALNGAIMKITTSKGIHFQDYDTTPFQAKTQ
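NADH formation kinetics: reaction with 30 uM PGE2 and 1 mM NAD+ (final), 20 nM enzyme, Tris-HCl pH 8 with Tween 20, after 15 min compound preincubation at room temperature. Fluorescence change, last versus first of five reads.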
IMPase inh = membrane-permeable compound that blocks inositol monophosphatase; P97697; CHO-M1 cells, IP1 accumulation, HTRF TR-FRET ratio; inhibition (IP1 accumulation), % at 46.1 µM; 120,000 tested, under 10 active; AID 901; active means well fitted curve in the direction sought with a large enough effect in the signal ratio, not every such curve was filed as active; inconclusive means small, poorly fitted or top-dose-only effect, or a change in a side signal; inactive means no such curve, though single readings can be large or run the other way; the % refers to the signal ratio;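 further: cells stimulated with carbachol in lithium chloride buffer; higher means more IMPase inhibition seen as more IP1 and lower FRET ratio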
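In this qHTS, compounds (final up to 46 uM) act on CHO-M1 cells that are then activated through the M1 receptor with carbachol, in pH 7.4 buffer containing 50 mM LiCl, for 30 min. IP1 accumulation is quantified by the IP-One immunoassay.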
A number is an active result; n = inactive; u = inconclusive; x = not tested or not shown; ! = not confirmed by another sample; [ ] = another dose, or the depositor's remark. Unless noted, the call rests on the fitted dose curve; in most records, active means well fitted inhibition curve with a large enough effect (not every such curve was filed as active); inconclusive means small, poorly fitted or top-dose-only effect, or another doubt; inactive means no such curve, though single readings can be large or run the other way.

SMILES	IMPase Li cell	ALDH1A1 inh	PNC inhibitor	HPGD block	IMPase inh
c1ccc(CCN2CCC(N3CCN(c4ccccc4)CC3)CC2)cc1	n	n	-100	n	n
COc1ccc(CCn2c(O)c(C=NCc3ccc4c(c3)OCO4)c(=O)[nH]c2=O)cc1OC	n	5µM	n	n	n
COc1ccc2c(c1)[C@@]13CCCCC1[C@@H](C2)N(C)CC3 (some centres not stated)	n	n	x	n	x
O=C1CN(C(=O)CN2CCCCC2)C(c2ccccc2)c2cc(Br)ccc2N1 (configuration not stated)	n	n	-92	n	n
OC[C@H]1O[C@@H](n2cnc3cc(Cl)c(Cl)cc32)[C@H](O)[C@H]1O	n	u	x	x	x
Oc1cc(Cl)c(Cl)c(Cl)c1Cl	n	n	x	u	x
O=S(=O)(Nc1nccs1)c1ccc([As](=O)(O)O)cc1	n	n[13.5 µM]	x	n	x
C=CCN1C(=O)NC(=O)C(Cc2ccc(OC)c(OC)c2)C1=O (configuration not stated)	n	25.1µM	n	n	n
C[C@H]1C[C@H](C)C(=O)[C@@H]([C@H](O)CC2CC(=O)NC(=O)C2)C1	n	n	x	n	n
CCc1ccccc1N1C(=O)NC(=O)/C(=C\c2cc(C)n(C)c2C)C1=O	n	n	n	n	x
COc1ccc(N=Cc2c(O)n(CC3CCCO3)c(=O)[nH]c2=O)cc1 (configuration not stated)	n	u	n	u	x
C/C=C(\C)C(=O)O[C@@H]1C(C)=C2[C@H]([C@@H]1OC(=O)CCCCCCC)[C@@](C)(OC(C)=O)C[C@@H](OC(=O)CCC)[C@@]1(O)[C@H]2OC(=O)[C@]1(C)O	x	x	x	x	n
CCCC1C(C#N)=C(N)Oc2c1c(=O)oc1ccccc21 (configuration not stated)	n	n	-97.8	n	n
CN1CC(C(=O)c2ccccc2)C(C(=O)c2ccccc2)C1 (configuration not stated)	n	n	n	n	n
C/C=C/C=O	n	n	x	n	x
O=[As](O)(O)c1ccc2nc3cc([As](=O)(O)O)ccc3nc2c1	n	n[13.5 µM]	x	n	x
O=C1NC(=O)N(c2ccccc2)C(=O)/C1=C\C=C\c1ccccc1	x	10µM	x	x	x
Cc1ccc(S(=O)(=O)NCC2CCC(C(=O)NCCCN3CCOCC3)CC2)cc1 (configuration not stated)	n	22µM	n	n	n
Fc1ccc(C(OCCN2CCN(C/C=C/c3ccccc3)CC2)c2ccc(F)cc2)cc1	n	n	x	x	x
Cc1cc(CN(C)C)c(OC(=O)N(C)C)cc1C	x	n	-122	x	n
O=C(O)Cn1cc(/C=C2\C(=O)NC(=O)N(Cc3ccco3)C2=O)c2ccccc21	n	8.9µM	x	x	x
CNCCc1c[nH]c2ccccc12	n	18µM	x	x	x
COC(=O)C[C@]1(C(=O)OC)CN(C#N)N(c2ccc(Cl)cc2)C12c1ccccc1-c1ccccc12	n	n	-100	n	n
Cc1c2ccncc2c(C)c2c1[nH]c1ccccc12	n	u	-115	n	n
CCCCOCC1CO1 (configuration not stated)	n	n	x	n	x
SMILES	IMPase Li cell	ALDH1A1 inh	PNC inhibitor	HPGD block	IMPase inh
CCC(=O)O[C@H]1CC[C@H]2[C@@H]3CCC4=CC(=O)CC[C@]4(C)[C@H]3CC[C@]12C	n	n	x	n	n
O=C(CN1CCCCC1)c1ccccc1Cl	n	12.6µM	n	n	x
COc1ccc(C(C)=O)cc1COC(=O)c1ccc2ccccc2n1	n	14µM	x	x	x
O=C(NC1(C(F)(F)F)Oc2ccc(Cl)cc2O1)N1CCC2(CC1)OCCO2 (configuration not stated)	n	u	n	n	n
CCCc1cc2c(n1Cc1cccc(Cl)c1)C(C)C1CN(C(=O)c3ccccc3)C(C)(C(=O)OC)C21 (configuration not stated)	n	u	x	u	x
CN(C)c1ccc(N=Nc2ccccc2)cc1	n	u	x	n	x
O=C(O)/C=C\C(=O)Nc1ccc(Oc2ccc(Br)cc2)cc1	n	1.4µM	x	x	x
Cc1cccc(NC(=O)c2cccc(NS(=O)(=O)c3ccc(Cl)cc3)c2)c1	n	u	n	13µM	n
C[N+](C)(C)CC#CCN1CCCC1=O	n	n	x	n	n
O=C(O)c1ccc2c(c1)C1C(Cl)C(Sc3ccccc3[N+](=O)[O-])CC1C(c1cccc([N+](=O)[O-])c1)N2 (configuration not stated)	n	u	x	x	x
CCCCC/C=C\C/C=C\C/C=C\C/C=C\CCCC(=O)OC(CO)CO	n	22µM!	x	28µM!	x
[N-]=[N+]=[N-]	n	17.8µM	x	n	x
O=C1NC(=O)C(=Cc2ccc(-c3cc(Cl)ccc3[N+](=O)[O-])o2)C(=O)N1	n	22µM	x	x	x
Cc1nccc2c1[nH]c1ccccc12	n	u	x	u	n
